Common to all, as to type: functional
Test [1] addresses Solute carrier family 2, facilitated glucose transporter member 1 (Homo sapiens) (UniProt P11166). Description: ST_JUDE_LEISH: Cytotoxicity at 2uM final concentration against transgenic Leishmania Mexicana promastigotes LmGLUT1 that are glucose transport deficient and complemented with the human glucose transporter GLUT1. Activity is measured by DNA content using SYBR green in vitro.

In test [2] the target is Hexose transporter 1 (Plasmodium falciparum) (UniProt O97467). Description: ST_JUDE_LEISH: Cytotoxicity at 2uM final concentration against transgenic Leishmania Mexicana promastigotes LmPfHT that are glucose transport deficient and complemented with the Plasmodium falciparum hexose transporter. Activity is measured by DNA content using SYBR green in vitro.
Test [3] addresses Glucose transporter (Leishmania mexicana) (UniProt O61059). In words: ST_JUDE_LEISH: Cytotoxicity at 2uM final concentration against transgenic Leishmania Mexicana promastigotes LmGT2 that are glucose transport deficient and complemented with the L. Mexicana glucose transporter 2. Activity is measured by DNA content using SYBR green in vitro.

Sequence of Solute carrier family 2, facilitated glucose transporter member 1 (Homo sapiens) (P11166 whole entry): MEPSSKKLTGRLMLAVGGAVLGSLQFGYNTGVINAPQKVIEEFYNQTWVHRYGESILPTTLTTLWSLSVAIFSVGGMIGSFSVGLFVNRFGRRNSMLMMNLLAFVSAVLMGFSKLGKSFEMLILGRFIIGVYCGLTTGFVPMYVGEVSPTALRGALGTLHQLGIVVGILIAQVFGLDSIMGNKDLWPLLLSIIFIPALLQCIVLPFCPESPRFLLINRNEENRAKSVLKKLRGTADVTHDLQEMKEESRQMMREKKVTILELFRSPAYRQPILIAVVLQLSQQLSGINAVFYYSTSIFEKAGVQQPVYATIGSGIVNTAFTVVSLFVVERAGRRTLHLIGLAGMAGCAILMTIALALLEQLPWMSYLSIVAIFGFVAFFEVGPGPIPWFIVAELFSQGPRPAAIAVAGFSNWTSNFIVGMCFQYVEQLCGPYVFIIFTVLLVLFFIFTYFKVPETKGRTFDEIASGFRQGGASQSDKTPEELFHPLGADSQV

Broadly, the inhibition is the relative decrease from the control value, in per cent. Turning to `CC(O)C1CCCCN1C(=O)c1cccc(-c2ccc(-c3nc4ccccc4[nH]3)s2)c1` (stereo not drawn), the inhibition was determined as 3.87% in test [1], 5.96% in test [2] and 5.38% in test [3].
In the case of `Cc1cccc2nc(-c3cccc(-c4cccc(NC(=O)CNc5ccc(C(N)=O)cc5)c4)c3)[nH]c12`, the results for the inhibition in test [1], in test [2] and in test [3] were 4.73%, 4.35% and 3.03%, respectively.
The like results for `COc1cc2c(cc1OC)CN(CCCCNC(=O)c1ccc(NC(=O)c3cc(Cl)cc(Cl)c3)cc1)CC2` were, in that order, 2.09%, 3.93% and 6.32%.
For `CC(C)CC(C)NC(=O)C1Cc2c([nH]c3cc(Cl)ccc23)C2(CCN(CCc3ccccc3)CC2)N1` (stereo not drawn), in that order: 6.97%, 7.27% and 4.34%.
As to `O=C(Nc1ccc(N2CCC(Nc3ccccn3)CC2)cc1)c1cnc(Cl)c(Cl)c1`, the inhibition in test [1] worked out at 18%; in test [2], 10.4%; in test [3], 4.85%.
The like results for `COc1ccc2nccc([C@@H](O)CN3CCC(NC(=O)/C(=C/c4ccccc4)c4ccc(-c5ccccc5)cc4)CC3)c2c1` were, in that order, 1.6%, 0.83% and 0.6%.
The like results for `CC(C)NCC(=O)Nc1cccc(C(=O)Nc2cccc(C(F)(F)F)c2)c1` were, in that order, 4.13%, 2.76% and -1.8%.
For `COc1ccc(Nc2nccc(N3CCC(NC(=O)Nc4ccc5c(c4)OCO5)C3)n2)cc1` (stereo not drawn), in that order: 0.18%, 1.7% and 1.21%.
As for `O=C(Nc1cc(Cl)ccc1O)c1cnn2c(C(F)(F)F)cc(-c3cccs3)nc12`, the inhibition in test [1] stood at 2.61%; in test [2], 4.71%; in test [3], 3.63%.
For `Cc1[nH]c2c(NCc3ccc(F)cc3)nccc2c1C`, in that order: 4.48%, 4.33% and 2.57%.
For `CC(C)(CNCc1ccc(OC(F)(F)F)cc1)c1nc(-c2ccc(Cl)c(O)c2)c(-c2ccncc2)[nH]1`, in that order: -0.48%, 0.11% and 6.94%.
On to `COc1ccc(CNCc2ccc(-c3cccc(-c4nc5ccccc5[nH]4)c3)cc2)cc1`, for which the inhibition is 5.98% in test [1], 6.56% in test [2] and 2.14% in test [3].
As to `CCC(Nc1noc(-c2c(-c3ccccc3)noc2C)n1)c1ccccc1` (stereo not drawn), the inhibition was -1.15% in test [1], 2.18% in test [2] and 1.54% in test [3].
As to `c1cc(CNC2Cc3ccc(-c4cccs4)cc3C2)cc(-n2ccnc2)c1` (stereo not drawn), the inhibition in test [1] was found to be 3.39%; in test [2], 0.43%; in test [3], 1.86%.
For the compound `CO/C(=C\C=C/c1cc2cc(Cl)c(Cl)cc2[nH]1)C(=O)NC1CC(C)(C)N(C)C(C)(C)C1`, the inhibition in test [1] was 7.24%; in test [2], 5.6%; in test [3], 5.19%.
`CCc1cc2c(Sc3nnc(N)s3)ncnc2s1`: the inhibition was 2.44% in test [1], 0.05% in test [2] and -5.69% in test [3].
As for `O=C(NCCCCN1CCC(c2ccc(Br)cc2)CC1)c1ccc(NC(=O)c2ccc(Cl)cc2)cc1`, the inhibition in test [1] was -0.29%; in test [2], 0.2%; in test [3], -1.89%.
The like results for `CC1(C)NC(N)=NC(=N)N1OCCCOc1cc(Cl)ccc1Cl` were, in that order, 13.6%, 13.5% and 13.6%.
For the compound `CC(C)(C)NC(=O)c1ccc(Oc2ccc(OC(F)(F)F)cc2)c(NC(=O)C(C)(C)C)c1`, the inhibition was -3.08% in test [1], -1.32% in test [2] and -2.26% in test [3].
The like results for `Cc1cc(-c2cccc3c(C(=O)N4CCc5cc6nccc(N7CCCN(C)CC7)c6cc54)cccc23)cc(C)n1` were, in that order, -0.39%, 1.02% and 1.14%.
For `CCCCCCCCCCS(=O)(=O)N[C@H](COCc1cccc(Oc2ccccc2)c1)COP(=O)(O)OC`, in that order: 0.47%, 0.77% and -1.2%.
For `CN1CCN(CCCN(Cc2ccc(-c3cccc(CNCc4ccc5c(c4)OCO5)c3)cc2)C(=O)CCC2CCCC2)CC1`, the inhibition in test [1] is 2.35%; in test [2], 2.56%; in test [3], -0.03%.
Consider `O=C(Nc1ccc(S(=O)(=O)N2CCCCC2)cc1)c1cc(-c2ccccc2O)n[nH]1`, for which the inhibition was 11.8% in test [1], 12% in test [2] and 10.8% in test [3].
The like results for `Nc1nc(N)c2c(ccc3c2ncn3Cc2ccccc2)n1` were, in that order, 12.9%, 13.7% and 10.5%.
For the compound `CCN1CCN(c2ccc(Nc3c4ccccc4nc4ccccc34)cc2)CC1`, the inhibition in test [1] turned out to be 7.35%; in test [2] it was 10.6%; in test [3], 2.24%.
For `O=c1[nH]ccc2nc(N[C@@H]3CCCNC3)nc(Nc3ccc(S(=O)(=O)N4CCOCC4)cc3)c12`, in that order: 0.92%, 2.1% and -0.68%.
The like results for `CCC(C)c1cnc2nc(N)nc(N)c2c1C` (stereo not drawn) were, in that order, 1.18%, 1.66% and 2.42%.
The like results for `CN1CCN(CCCN(Cc2ccc(-c3ccc(CNCCc4ccccc4)cc3)cc2)C(=O)c2cccs2)CC1` were, in that order, 2.36%, 1.19% and 3.32%.
For the compound `COc1cccc2c(O)c(CNC3CCCCC3)ccc12`, the inhibition was -0.95% in test [1], -0.26% in test [2] and 1.11% in test [3].
Take `Cc1ccc(NC(=O)Nc2ccccc2F)cc1-c1ccc(C(=O)Nc2ccncc2)cc1`: the inhibition came to 1.42% in test [1], 1.06% in test [2] and 0.59% in test [3].
In the case of `Cc1ccc(NC(=O)N2CCN(CCCCCNC(=O)/C=C/c3ccc(Cl)c(Cl)c3)CC2)cc1C`, the inhibition is 8.95% in test [1], 7.71% in test [2] and 6.33% in test [3].
`S=c1nc(-c2ccccc2)n2ccsc2n1`: the inhibition is 1.86% in test [1], 2% in test [2] and 2.44% in test [3].
For `Cc1nc2ccccc2c(=O)n1/N=C/c1ccccc1[N+](=O)[O-]`, in that order: 3%, 1.45% and 2.65%.
As for `O=C(c1ccc(O)c(-c2cc(Cl)cc(Cl)c2)c1)N(CCO)CCO`, the results for the inhibition in test [1], in test [2] and in test [3] were 2.23%, 1.98% and 3.14%, respectively.
Turning to `COCCNC(=O)C1CCN(C(c2ccc(Cl)cc2)c2ccc(Cl)cc2)CC1`, the values for the inhibition in test [1], in test [2] and in test [3] were 7.23%, 6.03% and 9.02%, respectively.
In the case of `CCCN1CCN(CCCCNc2c3ccccc3nc3ccccc23)CC1`, the inhibition in test [1] is 51.5%; in test [2] it was 73.8%; in test [3], 27.7%.

Source of the values: ChEMBL document CHEMBL3433997, “St. Jude Leishmania screening dataset” (2016).
